Measured values: PubChem BioAssay AID624134 (Broad Institute, 2012)
Hit rate of the full screen: of about 1,600 compounds, about 1,100 (69%) were called active. The set was probably picked from earlier hits. The list is a sample of the results. Results with a measured potency or affinity are listed apart. Results filed as inconclusive are left out.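 Rule for the calls: active = signal drop with fitted half-maximal concentration no higher than twice the top valid tested concentration; inconclusive = flat curve with 30 to 70% signal loss, or poor fit; inactive = the rest, including signal rises and flat curves within 30%.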

experiment: loss of viability in HepG2 cells – cell-based, CellTiter-Glo, cherry-picked, cytotoxicity control for Shn3 inhibitor project, dose response (AID 624134); settings: CellTiter-Glo ATP luminescence, 48 h; series mostly up to 35 µM

| SMILES | outcome |
| --- | --- |
| CC1CN(C(=O)CCc2cc(C(C)(C)C)c(O)c(C(C)(C)C)c2)CC(C)O1 (stereo unspecified) | inactive |
| CCOc1ccc(Cn2nnc(C(=O)Nc3cc(OC)cc(OC)c3)c2N)cc1 | inactive |
| Cc1onc(-c2c(Cl)cccc2Cl)c1C(=O)N[C@@H]1C(=O)N2[C@@H]1SC(C)(C)[C@@H]2C(=O)O | inactive |
| Cc1onc(-c2ccccc2Cl)c1C(=O)N(C)C1CCCCC1 | inactive |
| COCc1c(C(=O)Nc2cccc(S(=O)(=O)N3CCCCC3)c2)oc2ccccc12 | inactive |
| COc1ccc(NC(=O)CCOc2cc(C)ccc2C)cc1S(=O)(=O)N1CCCCC1 | inactive |
| O=C(CSc1nnc(-c2ccc(Cl)cc2Cl)n1C1CCCCC1)N1CCCC1 | inactive |
| COC(=O)c1cn(NC(=O)c2cc([N+](=O)[O-])ccc2F)c(=O)c2ccccc12 | inactive |
| CCCCN1C2=NCCCN2c2cc(C)c(C)cc21 | inactive |
| CCN(CC)C(=O)[C@H]1C[C@H](CC(=O)NC/C=C(\C)CCC=C(C)C)C(=O)N2CCc3c([nH]c4cc(CCC(=O)N(C)C)ccc34)[C@]12C | inactive |
| COCCN1Cc2cccc(C(=O)Nc3ccc4c(c3)OCCO4)c2C1=O | inactive |
| COc1ccc(N2C(=O)C(CC(=O)Nc3ccccc3)N(Cc3ccc(OC)c(OC)c3)C2=O)cc1 (stereo unspecified) | inactive |
| Cc1ccc(CNC(=O)c2cc(-c3ccccc3C)nn2CC2CC(c3cccnc3)=NO2)cc1 (stereo unspecified) | inactive |
| COc1cc(NC(=O)c2cc3c(Cl)nc4ccccc4c3s2)cc(OC)c1OC | inactive |
| COC(=O)c1ccccc1NC(=O)c1nc(S(=O)(=O)Cc2ccccc2)ncc1Cl | inactive |
| CCS(=O)(=O)c1ncc(Cl)c(C(=O)Nc2ccccc2OC)n1 | inactive |
| Cc1cccc(CS(=O)(=O)c2ncc(Cl)c(C(=O)Nc3nnc(C(C)C)s3)n2)c1 | inactive |
| S=c1[nH]nc(COc2cccc3ccccc23)n1Cc1ccccc1 | inactive |
| COC(=O)c1ccc(COC(=O)c2[nH]c(C)c(C(C)=O)c2C)o1 | inactive |
| CCc1nnc(NC(=O)c2nc(S(=O)(=O)Cc3cccc(C)c3)ncc2Cl)s1 | inactive |
| CCCc1nnc(NC(=O)c2nc(S(=O)(=O)Cc3ccc(C)cc3)ncc2Cl)s1 | inactive |

| SMILES | outcome |
| --- | --- |
| CN(C)S(=O)(=O)c1cccc(N=c2scc(-c3ccc4c(c3)NC(=O)CO4)n2CC2CCCO2)c1 (stereo unspecified) | inactive |
| CC(C)(C)C(=O)Nc1cc(S(=O)(=O)N2CCCCC2)ccc1N1CCCCC1 | inactive |
| Cc1ccc(-c2nc3ncccc3o2)cc1NC(=O)c1sc2ccccc2c1Cl | inactive |
| Cc1ccc2cc(CN(CC3CCCO3)C(=O)NC3CCCCC3)c(=O)[nH]c2c1C (stereo unspecified) | inactive |
| Cc1ccc(C(=O)N2CCN(C)CC2)cc1S(=O)(=O)N1CCCCCC1 | inactive |
| O=C(OCCN1C(=O)c2cccc3c(N4CCOCC4)ccc(c23)C1=O)c1ccccc1Cl | inactive |
| COc1ccc(C(=O)OCC(=O)Nc2ccc3[nH]c(=O)[nH]c3c2)cc1 | inactive |
| Cc1cccc(C(C)(C)C)c1OCCN1CCCC1 | inactive |
| CCOC(=O)Cc1csc(SCC(=O)c2c(N)n(CC(C)C)c(=O)n(C)c2=O)n1 | inactive |
| COc1ccc2c(c1)c(CC(=O)Nc1cc(C)ccc1C)c(C)n2C(=O)c1ccc(Cl)cc1 | inactive |
| S=C(Nc1ccccc1)Nc1ccc(OCc2ccc(Cl)cc2Cl)cc1 | inactive |
| CCCCN1CC(COCc2ccccc2)Oc2cccc(Oc3cc(C)c(C)c(C)c3)c2S1(=O)=O (stereo unspecified) | inactive |
| O=C(CSc1nc(C(F)(F)F)cc(=O)[nH]1)N1CCCC1 | inactive |
| Clc1ccc(-c2cc(-c3nnc4n3CCCCC4)c3ccccc3n2)cc1 | inactive |
| Oc1c(CN2CCN(c3ccccc3)CC2)cc(Br)c2cccnc12 | inactive |
| Cc1cc(CN2CCOCC2)c(O)c(C2(C)CCCCC2)c1 | inactive |
| Cc1ccnc(N/C=C(/NC(=O)c2ccccc2)C(=O)N/N=C\c2ccc(F)cc2)n1 | inactive |
| CCS(=O)(=O)c1ccc2oc(SCC(=O)N3CCCCC3)nc2c1 | inactive |
| Oc1ccc(-c2csc(Nc3cccc4ccccc34)n2)cc1O | inactive |
| CCC(=O)c1cn(CC(=O)Nc2ccccc2Cl)c2ccccc12 | inactive |
| O=C(Cn1cc(C(=O)c2ccco2)c2ccccc21)Nc1ccccc1F | inactive |

| SMILES | outcome |
| --- | --- |
| NS(=O)(=O)c1ccc(CNC(=S)NC(=O)c2ccco2)cc1 | inactive |
| Cc1ccc(-c2nnc(N3CCC(C)CC3)c3ccccc23)cc1C | inactive |
| C[C@@H]1CN([C@H](C)CO)C(=O)c2cc(Br)cnc2O[C@H]1CN(C)C(=O)Cc1ccncc1 | inactive |
| Cc1cc(C(=O)COC(=O)c2ccccc2Br)c(C)n1CC1CCCO1 (stereo unspecified) | inactive |
| CCOC(=O)C1CCN(C(=O)c2sc3nc(C)nc(N4CCC(C)CC4)c3c2C)CC1 | inactive |
| CN(C(=O)CSc1nc(-c2cccs2)nc2ccccc12)C1CCS(=O)(=O)C1 (stereo unspecified) | inactive |
| CC(C)=CCC/C(C)=C/CNC(=O)C[C@H]1C[C@H](C(=O)N(C(C)C)C(C)C)[C@@]2(C)c3[nH]c4cc(CCC(=O)N(C)C)ccc4c3CCN2C1=O | inactive |
| O=[N+]([O-])c1cc(S(=O)(=O)C(F)(F)F)ccc1Sc1nc2ccccc2s1 | inactive |
| CS(=O)(=O)c1ccc(Sc2nc3ccccc3s2)c([N+](=O)[O-])c1 | inactive |
| N#C/C(=C(\O)Cc1ccccc1)c1nc2ccccc2[nH]1 | inactive |
| C=CCOC(=O)C1=C(C)N=C2SCCC(=O)N2C1c1cccs1 (stereo unspecified) | inactive |
| CC(=O)O[C@H]1CC[C@@]2(C)C(=CC[C@H]3[C@@H]4CC[C@H](C(C)=O)[C@@]4(C)CC[C@@H]32)C1 | inactive |
| C=CCNc1nc(N2CCOCC2)c(C#N)c2c1CN(C)CC2 | inactive |
| CC(=O)N1CCOc2cc(S(=O)(=O)NCc3ccc(F)cc3)c(C)cc21 | inactive |
| C[C@@H]1CN([C@H](C)CO)C(=O)CCCn2nncc2CO[C@H]1CN(C)S(=O)(=O)c1ccc2c(c1)OCCCO2 | inactive |
| CCn1nnc2cc(C(=O)Nc3cc(Cl)ccc3C)ccc21 | inactive |
| O=C(Sc1cccc2cccnc12)c1ccccc1Br | inactive |
| CN(c1ccccc1)S(=O)(=O)c1cccc(NC(=O)CSc2nncs2)c1 | inactive |
| CCOc1ccc2nc(SC3CC(=O)N(c4ccc(C)cc4)C3=O)sc2c1 (stereo unspecified) | inactive |
